Test results as given in PubChem BioAssay (NCATS).
Records with an inconclusive call do not appear. Active and inactive are the calls of the source. Unless noted, the call rests on the fitted dose curve; in most records, active means well fitted curve in the direction sought with a large enough effect; inconclusive means small, poorly fitted or top-dose-only effect, or another doubt; inactive means no such curve, though single readings can be large; an effect the other way counts as inactive or inconclusive.

How the values were obtained:
[1] = Cellular Toxicity (caspase-3) N2a (AID 665);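 further: compound exposure lasted 16 h at 37 °C before readout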
How it was run: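 Caspase-3/7 activation, measured as increased luminescence from aminoluciferin release, is quantified in mouse N2a cells exposed to compounds for 16 h. Values are normalized to DMSO and 10 uM staurosporine, with AC50 derived by Hill modelling.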

[2] = Cellular Toxicity (caspase-3) NIH 3T3 (AID 666);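 further: caspase signal read after 16 h compound exposure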
How it was run: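 Cells were plated at 1000 per well and incubated 5 hr at 37°C, then compound was added for 16 hr. Caspase-Glo 3/7 reagent followed for 20 min at room temperature before luminescence was read.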

[3] = Cellular Toxicity (caspase-3) Renal Proximal Tubule (AID 667);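 further: cells exposed to compound for 16 hours at 37 °C before detection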
How it was run: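 AC50 derived by standard Hill fit of concentration-response data, normalized between DMSO basal and 10 uM staurosporine as 100% stimulation. Cells: primary rat kidney proximal tubule, 16 h treatment at 37 °C.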

[4] = MultiTox-Fluor Cytotoxicity Assay - LYMP1-001 - Dead Cells (AID 946)
How it was run: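 In this qHTS, 15 uM tetraoctylammonium bromide defined 100% and DMSO defined basal activity. Lymphoblastoid cells (LYMP1-001, 2500 per well) received compound for 16 hr at 37 C before a fluorogenic dead-cell substrate readout at 485/520 nm.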

[5] = MultiTox-Fluor Cytotoxicity Assay - LYMP1-001 - Live Cells (AID 947)
[6] = Cell Viability - LYMP1-002 - Assay at 16 hr (AID 948)
How it was run: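 Seed 2500 LYMP1-002 cells per well in complete medium and hold 5 hr at 37 C. Add compound across a concentration series and incubate 16 hr at 37 C. Add CellTiter-Glo, wait 30 min at room temperature, read luminescence.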

[7] = MultiTox-Fluor Cytotoxicity Assay - LYMP1-002 - Live Cells (AID 955)
How it was run: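 Cells were seeded at 2500 per well and incubated 5 hr. Compounds were then added for 16 hr at 37 C, followed by MultiTox-Fluor reagent for 60 min at room temperature and fluorescence reading of viable-cell protease signal.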

[8] = MultiTox-Fluor Cytotoxicity Assay - LYMP1-002 - Dead Cells (AID 960);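 further: cells exposed to compound for 16 h at 37 °C; nearly all actives have a fitted effect of over 60% in size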
How it was run: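 Cells were plated, rested 5 hr, then treated with compound dilution series for 16 hr at 37 C. After adding substrate reagent and 60 min at room temperature, dead-cell protease fluorescence gave concentration-response curves fitted by the Hill equation.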

[9] = MultiTox-Fluor Cytotoxicity Assay - LYMP1-003 - Dead Cells (AID 961);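 further: cells exposed to compound for 16 h at 37 °C; nearly all actives have a fitted effect of over 70% in size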
How it was run: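 Acute toxicity is scored as increased dead-cell protease activity in human lymphoblastoid LYMP1-003 cells after 16 h compound exposure in complete culture medium. Activity is normalized to DMSO basal and 15 uM tetraoctylammonium bromide as full response.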

[10] = MultiTox-Fluor Cytotoxicity Assay - LYMP1-003 - Live Cells (AID 962);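 further: cells exposed to compound for 16 hours at 37 °C; cytotoxic hits lower the live-cell protease signal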
How it was run: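 Acute cytotoxicity is scored as a drop in live-cell protease activity in human lymphoblastoid LYMP1-003 cells after 16 hr compound exposure at 37 C. AC50 values come from Hill-equation modelling of concentration-response data.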

[11] = Cell Viability - LYMP1-003 - Assay at 24 hr (AID 963)
How it was run: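 Cytotoxicity is scored as a concentration-dependent fall in ATP-linked luciferase signal in human lymphoblastoid LYMP1-003 cells treated 24 hr at 37 C in complete culture medium.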

[12] = Cell Viability - LYMP1-003 - Assay at 40 hr (AID 964); further: series mostly up to about 92 µM; nearly all actives have a fitted effect of over 60% in size
How it was run: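 Luminescent ATP signal (CellTiter-Glo) served as the viability read-out after 40 hr compound treatment of human lymphoblastoid LYMP1-003 cells at 37 C. Decreases in ATP were fitted with the Hill equation to give AC50.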

[13] = Cell Viability - LYMP2-003 (AID 965);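 further: cells exposed to compounds for 24 h before reading; nearly all actives have a fitted effect of over 50% in size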
How it was run: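 Seed 2500 lymphoblastoid cells/well; incubate 5 hr, 37 C; add compounds; incubate 24 hr, 37 C; add CellTiter-Glo, 30 min RT; read luminescence. AC50 from Hill fit.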

[14] = Cell Viability - LYMP2-004 (AID 966); further: nearly all actives have a fitted effect of over 65% in size
How it was run: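 qHTS cytotoxicity: human lymphoblastoid line, 24 hr compound treatment, 37 C, complete medium. Viability read as cellular ATP via luciferase luminescence; tetraoctylammonium bromide served as positive control.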

[15] = Cell Viability - LYMP2-005 (AID 967);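 further: series mostly up to about 92 µM; cells exposed to compound for 24 h at 37 °C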
How it was run: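 Acute cytotoxicity is scored as a concentration-dependent drop in intracellular ATP in human lymphoblastoid LYMP2-005 cells after 24 h compound treatment. ATP is quantified by luciferase luminescence, and AC50 is derived by Hill-equation modelling.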

[16] = Cell Viability - LYMP2-011 (AID 969); further: nearly all actives have a fitted effect of over 60% in size
How it was run: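 In this qHTS cytotoxicity format, compounds are tested across concentrations on human lymphoblastoid cells in complete medium for 24 hours at 37 C. Viability is taken as cellular ATP measured by luciferase luminescence.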

[17] = Cell Viability - LYMP2-013 (AID 970);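 further: series mostly up to about 92 µM; cells exposed to compound for 24 h at 37 °C; nearly all actives have a fitted effect of over 55% in size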
How it was run: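 Cytotoxicity is scored as a concentration-dependent drop in intracellular ATP in human lymphoblastoid cells after 24 hr compound exposure at 37 C. ATP is quantified by luciferase luminescence, and AC50 values come from Hill-equation modeling.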

[18] = Cell Viability - LYMP2-015 (AID 971); further: nearly all actives have a fitted effect of over 55% in size
How it was run: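 Cells are seeded at 2500 per well and incubated 5 hr at 37 C. Compounds are added across a concentration series for 24 hr at 37 C. CellTiter-Glo is added, and luminescence is read after 30 min at room temperature.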

[19] = Cell Viability - LYMP2-017 (AID 972); further: series mostly up to about 92 µM; nearly all actives have a fitted effect of over 55% in size
How it was run: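 Cytotoxicity is scored as a concentration-dependent drop in cellular ATP in a human lymphoblastoid line after 24 hr treatment at 37 C. Values are AC50s from Hill-equation modelling.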

[20] = qHTS assay for small molecule antagonists of the retinoid-related orphan receptor gamma (ROR-gamma) signaling pathway - cell viability counter screen (AID 720652; active means well fitted curve in the direction sought with a large enough effect in the repeat runs; an effect the other way counts as inactive or inconclusive;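 further: CHO reporter cells with doxycycline-induced ROR-gamma expression; series mostly up to about 92 µM; compound exposure lasted 16 hr before ATP read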)
How it was run: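 Steps: seed CHO cells bearing TET-inducible ROR and ROR response element-luciferase; rest 5 hr at 37 C; add compound, then doxycycline; incubate 16 hr; add CellTiter-Glo and read luminescence as ATP-based viability.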

Measured: Potency

O=Cc1ccccc1
inactive: all assays above

CCOc1cc(C=O)ccc1O
inactive: all assays above

COC(=O)c1ccccc1C(=O)OC
inactive: all assays above
